For some of these results: Potency and affinity values are given separately.

Holding throughout (set-up): scale not given: direction of the effect not stated beside the values
The target in experiment [1] is Protein translocase subunit SecA (Escherichia coli (strain K12)) (UniProt P10408). Nature of the experiment: Assay to Identify E. coli SecA ATPase Inhibitors. The format is functional. Particulars: 30 µM.
For experiment [2], the target named is T1, Ubiquitin-activating enzyme e1, putative (Leishmania donovani (strain BPK282A1)) (UniProt E9BSI1).
T1 sequence (whole entry): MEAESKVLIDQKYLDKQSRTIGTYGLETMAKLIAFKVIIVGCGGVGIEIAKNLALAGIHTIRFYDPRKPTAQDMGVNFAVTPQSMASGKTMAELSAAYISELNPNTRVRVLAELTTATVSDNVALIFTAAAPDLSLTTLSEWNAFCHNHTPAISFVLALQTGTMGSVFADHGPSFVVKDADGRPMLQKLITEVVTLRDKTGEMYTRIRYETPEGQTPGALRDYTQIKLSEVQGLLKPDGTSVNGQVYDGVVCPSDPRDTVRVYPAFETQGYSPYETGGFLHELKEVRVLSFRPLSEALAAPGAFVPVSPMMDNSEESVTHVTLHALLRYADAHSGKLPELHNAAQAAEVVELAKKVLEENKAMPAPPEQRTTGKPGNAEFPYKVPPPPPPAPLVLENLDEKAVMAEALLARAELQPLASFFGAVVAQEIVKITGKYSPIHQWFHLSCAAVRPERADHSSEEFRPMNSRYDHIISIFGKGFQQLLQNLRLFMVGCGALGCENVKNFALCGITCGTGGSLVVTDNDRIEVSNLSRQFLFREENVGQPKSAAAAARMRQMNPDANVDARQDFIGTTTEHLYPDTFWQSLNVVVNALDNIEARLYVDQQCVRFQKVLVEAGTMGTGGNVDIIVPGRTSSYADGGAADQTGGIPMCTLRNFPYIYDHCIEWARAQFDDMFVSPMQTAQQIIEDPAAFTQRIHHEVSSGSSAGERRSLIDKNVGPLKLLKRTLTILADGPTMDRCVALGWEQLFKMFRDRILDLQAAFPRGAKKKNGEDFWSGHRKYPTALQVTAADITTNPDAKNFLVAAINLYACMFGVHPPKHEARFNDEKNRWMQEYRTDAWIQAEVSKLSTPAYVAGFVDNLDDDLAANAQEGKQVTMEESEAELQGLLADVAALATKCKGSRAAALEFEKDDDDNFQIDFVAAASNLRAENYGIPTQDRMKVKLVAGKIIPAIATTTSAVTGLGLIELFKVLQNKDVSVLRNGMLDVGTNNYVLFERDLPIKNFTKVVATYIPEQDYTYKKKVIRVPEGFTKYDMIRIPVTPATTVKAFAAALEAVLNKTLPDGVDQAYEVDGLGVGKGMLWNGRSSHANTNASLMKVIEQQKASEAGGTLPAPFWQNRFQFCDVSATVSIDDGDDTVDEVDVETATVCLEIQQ
Nature of the experiment: Leishmania donovani Ubiquitin Activating Enzyme (LdE1). The format is functional. As to conditions: 30 µM.

Experiment [3] has as its target AMP-activated protein kinase, AMPK (Homo sapiens) (UniProt P54646+O43741+P54619+Q9UGJ0+Q9Y478+Q13131+Q9UGI9). In words: AMP-dependent Kinase enzyme assay. An in vitro enzyme assay that detects ADP turnover that is directly proportional to AMPK activity. This uses naive AMPK that is activated during the assay with MK-8722. Format: functional. As to conditions: 30 µM.

Experiment [4] has as its target Sialic acid-binding Ig-like lectin 9 (Homo sapiens) (UniProt Q9Y336). Nature of the experiment: Hs-Siglec9 ALPHAscreen SOP 20170721. Particulars: 10 µM. On the technique in general: Bead proximity is the source of the signal in Alpha formats.
For another experiment, the system named is Trypanosoma cruzi. In words: Trypanosoma cruzi phosphomannomutase and mannose-1-phosphate guanylyltransferase assay. Format: functional. Particulars: 10 µM.
Experiment [5] has as its target T2, Arginase-2, mitochondrial (Homo sapiens) (UniProt P78540).
T2 sequence (whole entry): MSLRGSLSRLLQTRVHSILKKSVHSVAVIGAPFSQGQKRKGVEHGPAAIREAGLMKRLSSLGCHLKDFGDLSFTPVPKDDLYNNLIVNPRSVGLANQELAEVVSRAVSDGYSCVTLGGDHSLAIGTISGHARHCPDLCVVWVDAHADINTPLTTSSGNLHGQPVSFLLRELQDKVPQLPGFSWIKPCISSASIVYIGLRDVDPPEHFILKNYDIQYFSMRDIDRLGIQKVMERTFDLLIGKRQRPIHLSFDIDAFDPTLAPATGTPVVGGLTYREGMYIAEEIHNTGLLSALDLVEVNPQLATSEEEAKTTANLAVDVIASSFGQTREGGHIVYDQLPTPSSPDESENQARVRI
In words: in vitro enzyme assay to detect the production of urea directly proportional to the activity of Arginase II. Note: in the data most compounds retested in dose-response had high values. Format: functional. Particulars: 33.3 µM.

The target in experiment [6] is T3, Proteasome subunit beta (Trypanosoma cruzi) (UniProt O96673).
T3 sequence (whole entry): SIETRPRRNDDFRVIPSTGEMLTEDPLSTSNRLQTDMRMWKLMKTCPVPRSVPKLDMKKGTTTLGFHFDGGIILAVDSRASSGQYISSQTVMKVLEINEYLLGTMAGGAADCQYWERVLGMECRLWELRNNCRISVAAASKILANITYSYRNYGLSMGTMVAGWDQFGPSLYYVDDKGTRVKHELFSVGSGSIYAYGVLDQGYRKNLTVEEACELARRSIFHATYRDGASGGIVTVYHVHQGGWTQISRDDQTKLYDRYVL
Nature of the experiment: Trypanosoma cruzi proteasome chymotrypsin-like activity (TcProtChymo) assay. Note: in the data most compounds retested in dose-response had high values. The format is functional. Particulars: 9.37 µM.

For another experiment, the species on record is Homo sapiens. In words: To identify inhibition of the IFN signalling (Jak-Stat) pathway via expression of an eGFP reporter gene under the control of an IFN-stimulated response element (ISRE) containing MxA promoter. Format: functional. Particulars: 30 µM. In general terms: In a reporter assay the amount or activity of a reporter protein is the signal.

Experiment [7] deals with T4, Tyrosyl-tRNA synthetase, putative (Trypanosoma cruzi (strain CL Brener)) (UniProt Q4DSP6).
T4 sequence (whole entry): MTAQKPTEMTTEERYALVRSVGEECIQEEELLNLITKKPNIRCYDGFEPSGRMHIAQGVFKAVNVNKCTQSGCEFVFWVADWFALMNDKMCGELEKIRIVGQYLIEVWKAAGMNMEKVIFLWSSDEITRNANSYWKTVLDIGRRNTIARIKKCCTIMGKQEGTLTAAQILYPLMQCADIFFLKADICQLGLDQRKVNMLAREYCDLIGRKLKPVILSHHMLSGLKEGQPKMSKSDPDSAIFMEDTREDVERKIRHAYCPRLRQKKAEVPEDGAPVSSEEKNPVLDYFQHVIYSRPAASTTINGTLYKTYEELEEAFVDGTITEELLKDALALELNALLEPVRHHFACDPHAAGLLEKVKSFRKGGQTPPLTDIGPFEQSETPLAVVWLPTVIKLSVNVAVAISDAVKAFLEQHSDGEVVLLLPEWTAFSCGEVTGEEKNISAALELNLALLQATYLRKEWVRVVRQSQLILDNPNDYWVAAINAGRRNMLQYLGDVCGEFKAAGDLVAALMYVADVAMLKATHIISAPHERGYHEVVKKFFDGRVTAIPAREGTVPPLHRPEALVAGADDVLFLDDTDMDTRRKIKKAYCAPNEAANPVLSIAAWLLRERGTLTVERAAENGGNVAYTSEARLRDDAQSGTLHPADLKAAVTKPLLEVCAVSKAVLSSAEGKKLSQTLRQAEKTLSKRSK
In words: Trypanosoma cruzi tyrosyl tRNA synthetase (TcYRS) _High Tyrosine SOP. Note: in the data most compounds retested in dose-response had high values. Format: functional. As to conditions: 30 µM.

The target in experiment [8] is T4, Tyrosyl-tRNA synthetase, putative (Trypanosoma cruzi (strain CL Brener)). In words: Trypanosoma cruzi tyrosyl tRNA synthetase (TcYRS) SOP. The format is functional. Particulars: 30 µM.
Experiment [9] addresses Chromo domain-containing protein 1 (Saccharomyces cerevisiae (strain ATCC 204508 / S288c) (Baker's yeast)) (UniProt P32657). In words: ScCHD-1 Enzyme Inhibition Assay. Note: in the data most compounds retested in dose-response had high values. The format is functional. As to conditions: 30 µM.

Sialic acid-binding Ig-like lectin 9 (Homo sapiens), sequence (Q9Y336 whole entry): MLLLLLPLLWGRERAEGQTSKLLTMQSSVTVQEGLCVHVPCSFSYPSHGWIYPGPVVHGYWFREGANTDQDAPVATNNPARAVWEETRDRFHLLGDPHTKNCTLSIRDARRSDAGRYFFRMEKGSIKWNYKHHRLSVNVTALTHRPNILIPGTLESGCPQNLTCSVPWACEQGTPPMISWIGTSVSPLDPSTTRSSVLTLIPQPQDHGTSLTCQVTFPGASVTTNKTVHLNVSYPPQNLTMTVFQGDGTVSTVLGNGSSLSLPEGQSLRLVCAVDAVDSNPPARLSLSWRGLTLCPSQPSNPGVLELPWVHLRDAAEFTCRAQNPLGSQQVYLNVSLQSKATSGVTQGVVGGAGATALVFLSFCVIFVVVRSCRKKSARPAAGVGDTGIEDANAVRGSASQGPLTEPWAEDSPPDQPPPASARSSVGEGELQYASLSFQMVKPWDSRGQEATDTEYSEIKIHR
Chromo domain-containing protein 1 (Saccharomyces cerevisiae (strain ATCC 204508 / S288c) (Baker's yeast)), sequence (P32657 whole entry, the tested form may be a part): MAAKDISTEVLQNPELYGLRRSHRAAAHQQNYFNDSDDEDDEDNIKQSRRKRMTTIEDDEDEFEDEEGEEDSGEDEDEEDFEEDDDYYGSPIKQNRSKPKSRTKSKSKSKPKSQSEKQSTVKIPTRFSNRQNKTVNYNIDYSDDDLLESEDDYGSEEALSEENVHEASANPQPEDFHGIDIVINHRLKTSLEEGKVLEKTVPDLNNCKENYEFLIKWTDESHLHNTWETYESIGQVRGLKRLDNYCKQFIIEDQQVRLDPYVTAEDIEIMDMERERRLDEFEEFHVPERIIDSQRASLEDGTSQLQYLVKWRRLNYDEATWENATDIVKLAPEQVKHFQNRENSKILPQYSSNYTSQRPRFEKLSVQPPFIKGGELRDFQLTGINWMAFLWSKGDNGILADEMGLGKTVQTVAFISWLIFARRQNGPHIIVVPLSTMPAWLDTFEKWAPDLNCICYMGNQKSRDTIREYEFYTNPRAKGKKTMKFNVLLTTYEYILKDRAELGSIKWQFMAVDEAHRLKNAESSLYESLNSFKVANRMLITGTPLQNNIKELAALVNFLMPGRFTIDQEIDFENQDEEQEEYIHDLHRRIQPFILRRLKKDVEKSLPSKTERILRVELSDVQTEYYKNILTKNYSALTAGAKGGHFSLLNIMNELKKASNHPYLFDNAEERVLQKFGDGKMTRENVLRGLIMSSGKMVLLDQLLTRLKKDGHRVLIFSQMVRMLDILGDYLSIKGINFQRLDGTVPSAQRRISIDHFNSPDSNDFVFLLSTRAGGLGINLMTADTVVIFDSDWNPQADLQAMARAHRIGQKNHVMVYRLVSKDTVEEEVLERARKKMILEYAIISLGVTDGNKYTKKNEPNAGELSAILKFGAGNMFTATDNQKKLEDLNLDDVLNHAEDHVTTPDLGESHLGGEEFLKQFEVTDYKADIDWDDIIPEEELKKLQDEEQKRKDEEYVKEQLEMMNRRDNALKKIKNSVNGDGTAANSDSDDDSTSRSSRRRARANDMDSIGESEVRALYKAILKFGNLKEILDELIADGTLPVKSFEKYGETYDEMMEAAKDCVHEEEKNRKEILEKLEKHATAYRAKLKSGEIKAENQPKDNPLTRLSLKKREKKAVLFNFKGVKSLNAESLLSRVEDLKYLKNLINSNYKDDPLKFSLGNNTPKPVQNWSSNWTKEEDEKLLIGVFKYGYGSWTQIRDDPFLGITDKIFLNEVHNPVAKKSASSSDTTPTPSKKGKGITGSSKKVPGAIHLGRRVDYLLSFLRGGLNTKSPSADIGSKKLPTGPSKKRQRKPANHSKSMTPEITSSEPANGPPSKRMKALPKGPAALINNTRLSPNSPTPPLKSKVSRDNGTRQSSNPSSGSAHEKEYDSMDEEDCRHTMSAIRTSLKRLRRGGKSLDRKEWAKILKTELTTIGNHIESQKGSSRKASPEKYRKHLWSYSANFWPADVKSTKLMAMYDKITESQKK
Protein translocase subunit SecA (Escherichia coli (strain K12)), sequence (P10408 whole entry): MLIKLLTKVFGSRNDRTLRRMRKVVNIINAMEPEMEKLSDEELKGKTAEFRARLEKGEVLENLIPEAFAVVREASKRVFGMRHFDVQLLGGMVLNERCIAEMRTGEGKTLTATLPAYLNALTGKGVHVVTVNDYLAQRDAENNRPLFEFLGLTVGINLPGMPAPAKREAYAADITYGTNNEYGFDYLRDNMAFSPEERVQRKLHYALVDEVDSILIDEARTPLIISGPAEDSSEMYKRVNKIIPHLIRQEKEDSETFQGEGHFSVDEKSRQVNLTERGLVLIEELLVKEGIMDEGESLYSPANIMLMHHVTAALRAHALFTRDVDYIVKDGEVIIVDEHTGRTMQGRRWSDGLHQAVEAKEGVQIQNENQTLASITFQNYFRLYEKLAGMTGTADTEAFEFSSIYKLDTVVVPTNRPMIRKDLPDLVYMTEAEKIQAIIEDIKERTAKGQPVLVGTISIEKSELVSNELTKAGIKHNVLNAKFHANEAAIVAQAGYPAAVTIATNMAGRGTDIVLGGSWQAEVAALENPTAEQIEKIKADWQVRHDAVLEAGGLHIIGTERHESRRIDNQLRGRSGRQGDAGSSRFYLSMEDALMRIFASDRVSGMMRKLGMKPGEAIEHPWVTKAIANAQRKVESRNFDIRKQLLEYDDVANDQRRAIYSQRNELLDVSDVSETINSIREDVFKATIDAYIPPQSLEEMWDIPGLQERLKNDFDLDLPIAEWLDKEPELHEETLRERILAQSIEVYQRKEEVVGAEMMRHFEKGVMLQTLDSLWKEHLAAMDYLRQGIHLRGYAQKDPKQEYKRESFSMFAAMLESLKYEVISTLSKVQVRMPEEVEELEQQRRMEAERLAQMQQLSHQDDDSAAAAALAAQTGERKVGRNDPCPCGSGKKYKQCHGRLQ

`c1cnn(CC2CCCN2c2ncnc3sccc23)c1` (stereo unspecified): the Percent Effect is -5.43% in [1]; -2.7% in experiment [2]; 2.65% in experiment [3]; 6.51% in [4]; -2.14% in the experiment on Trypanosoma cruzi; 3.14% in experiment [5]. For the same compound, the Percent Effect in experiment [6] was -1.44%; in the experiment filed under Homo sapiens it was 66.4%; in [7], 2.97%; in experiment [8], -25.6%; in experiment [9], 11.4%.
For the compound `FC(F)(F)C1CCCn2c(CNCc3ccsc3)nnc21` (stereo unspecified), the Percent Effect in experiment [1] was -2.76%; in [2], 2.67%; in experiment [3] it was -9.01%; in experiment [4] it was 4.99%; with Trypanosoma cruzi, 2.63%; in experiment [5], 1.56%. For the same compound, the Percent Effect in experiment [6] is 20.2%; in the experiment listed under Homo sapiens it was -14.2%; in experiment [7] it was 9.29%; in experiment [8], 18.5%; in experiment [9], -3.87%.
On to `CCCNC(=O)CCC(=O)Nc1ccc(-n2cncn2)c(F)c1`, for which the Percent Effect in [1] is -7%; in [2] it was 2.63%; in [3], -2.96%; in experiment [4], 4.31%; with Trypanosoma cruzi, -6.2%; in experiment [5], -2.68%. The Percent Effect in experiment [6] is -0.501%; in the experiment listed under Homo sapiens, 29.1%; in experiment [7], -0.49%; in experiment [8] it was 0%; in [9], -1.12%.
Take `CCOc1nnc(CNC2CCCN(c3ccc(C)nn3)C2)s1` (stereo unspecified): the Percent Effect in [1] was -2.75%; in experiment [2], 13.5%; in experiment [3] it was -13.2%; in experiment [4] it was -9.51%; in the experiment on Trypanosoma cruzi, 6.89%; in experiment [5], -8.02%. Besides, the Percent Effect is 15.1% in [6]; 18.7% in the experiment filed under Homo sapiens; 5.42% in experiment [7]; 23.5% in [8]; -2.87% in [9].
On to `CCn1c(Cn2cncn2)nnc1C1CCN(C(=O)CCSC)CC1`, for which the Percent Effect in experiment [1] was -3.03%; in experiment [2], 2.7%; in experiment [3], -5.34%; in [4], 25.4%; with Trypanosoma cruzi, 3.23%; in experiment [5], 20.6%. The Percent Effect in [6] was 0.944%; in the experiment listed under Homo sapiens it was 20.4%; in experiment [7], 6.45%; in experiment [8], 13.6%; in experiment [9] it was -3.37%.
As for `Cc1cnnn1Cc1ncn2c1CN(Cc1cccs1)CCC2`, the Percent Effect was -5.14% in experiment [1]; 2.7% in experiment [2]; -2.96% in experiment [3]; -6.54% in experiment [4]; -5.18% in the experiment with Trypanosoma cruzi; -0.955% in experiment [5]. Moreover, the Percent Effect in [6] was 15.3%; in the experiment listed under Homo sapiens, 14.8%; in experiment [7], 2.16%; in experiment [8], 5.13%; in experiment [9], -3.69%.
Consider `O=C(CN1CCC(c2cccc(F)c2)C1)NCC(F)(F)F` (stereo unspecified), for which the Percent Effect in [1] is -0.194%; in experiment [2], 18.4%; in experiment [3] it was -1.43%; in [4], -3.51%; in the experiment on Trypanosoma cruzi it was 3.57%; in [5], -1.15%. Also, the Percent Effect in [6] is 18.1%; in the experiment filed under Homo sapiens, 36.1%; in experiment [7], 6.37%; in experiment [8], 21.9%; in experiment [9], -8.57%.
On to `CCN1CCC(c2nc3ccc(NC(C)C)cn3n2)CC1`, for which the Percent Effect in experiment [1] is -3.94%; in [2], -2.7%; in experiment [3], -138%; in experiment [4], -3.17%; in the experiment on Trypanosoma cruzi, 7.62%; in [5], -1.25%. Also, the Percent Effect in experiment [6] is 4.48%; in the experiment listed under Homo sapiens, -12.5%; in experiment [7] it was 5.94%; in [8], 11%; in experiment [9] it was 0.337%.
In the case of `CCOc1nnc(CN2CCC(N(C)Cc3noc(C)n3)C2)s1` (stereo unspecified), the Percent Effect was -0.236% in experiment [1]; 13.2% in experiment [2]; -4.92% in experiment [3]; -14.9% in [4]; -9.06% in the experiment with Trypanosoma cruzi; 5.04% in [5]. Further, the Percent Effect in [6] was 12.4%; in the experiment filed under Homo sapiens it was 11.4%; in experiment [7], 7.39%; in experiment [8], 6.17%; in experiment [9] it was -8.06%.
Regarding `c1cnc(-c2nc(CN3CCCC(Cn4cncn4)C3)cs2)nc1` (stereo unspecified), the Percent Effect in [1] is -3.67%; in experiment [2], 8.11%; in experiment [3] it was -6.35%; in experiment [4], 6.78%; in the experiment with Trypanosoma cruzi, -4.81%; in [5] it was -0.802%. Besides, the Percent Effect in experiment [6] is 11%; in the experiment filed under Homo sapiens, 10.9%; in experiment [7] it was 6.4%; in experiment [8], 6.17%; in experiment [9], -4.11%.
Consider `CC(C)c1nccn1C1CCCN(C(=O)c2cccc3c2OCO3)C1` (stereo unspecified), for which the Percent Effect in experiment [1] was 1.99%; in [2], -46%; in experiment [3] it was -3.6%; in [4], 9.39%; in the experiment with Trypanosoma cruzi, 2.55%; in experiment [5], -5.61%. The Percent Effect in experiment [6] is 2.16%; in the experiment listed under Homo sapiens it was 9.02%; in experiment [7] it was 2.46%; in experiment [8], 11.1%; in experiment [9], -2.9%.

The record behind these values is ChEMBL document CHEMBL3988442, “University of Dundee, Small-Polar-MMV Screening Library” (2021).
